This passage reports Kd results from article PMC5540273 (PLoS ONE, 2017).

The subject of test [1] is RPS6KA4(Kin.Dom.1-N-terminal).
In test [2] the test system is T1, RSK1(Kin.Dom.2-C-terminal).
T1 construct: gene RPS6KA1

In test [3] the test system is T2, RSK2(Kin.Dom.2-C-terminal).
T2 construct: gene RPS6KA3

Test [4] deals with T3, RSK4(Kin.Dom.1-N-terminal).
T3 construct: gene RPS6KA6

Where only a bound is given, the exact number is not on record here.
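Further: kd values determined as follow-up on hits from a single-replicate KINOMEscan panel screen.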

In the test on RIPK1, `Nc1ncnc2occ(-c3ccc4c(c3)CCN4C(=O)Cc3cc(F)ccc3F)c12` [GSK2645446] gave a Kd of 0.41 µM.
Regarding `c1ccc(-c2ccnc3[nH]ccc23)cc1` [SB-693578], in the test with ROCK2, the Kd turned out to be 0.53 µM.
Regarding `O=C1NC(=O)C(c2ccc(Cl)cc2)=C1Nc1cccc(Cl)c1` [SB-317651], the Kd in test [1] is over 10 µM.
Same read-out and setting: next, `Cc1nccc(-c2c(-c3ccc(F)cc3)ncn2CCCN2CCOCC2)n1.Cl` [SB-282975]: over 10 µM.
`NS(=O)(=O)c1cccc(N/C=C2\C(=O)Nc3ccc(S(=O)(=O)Cc4c(Cl)cccc4Cl)cc32)c1` [GSK398099] returned a Kd in test [2] of over 10 µM.
As for `Cn1cnc2c(N)ncnc21` [SKF-97623], in test [2], the Kd was over 10 µM.
`COc1ccc(Nc2nccc(N3CCC(NC(=O)C(C)c4ccc(Cl)cc4)CC3)n2)cc1` (stereo not drawn) [GSK1379812]: the Kd in test [3] was over 10 µM.
Turning to `O=C(Nc1n[nH]c2nc(-c3cccs3)c(Br)cc12)C1CC1` [SB-735297], the Kd in test [4] is 3.8 µM.
In turn, `Cn1cncc1C(=O)NC1CCN(c2ccnc(Nc3ccc(F)cc3)n2)C1` (stereo not drawn) [GSK1379717] displayed a Kd in the test on SRPK1 of over 10 µM.

The Kd is the constant that tells how readily two partners part at equilibrium. Lower therefore signals higher affinity.
